# Assay results taken from a collection of fitness landscapes (doi:10.1016/j.celrep.2020.107928).
# Over roughly 81,000 sequences, “one-hybrid fitness for binding NBS DNA” has its median near -0.1; the highest 2% begin near 0.36. The entries come from a sample that favours the highest values as a whole.
# B1: Caulobacter ParB omega fusion; a variant is named by its letters at X, in order, B8GW30 (parent)
# chain: MESVVVGEPGMSEGRRGLGRGLSALLGEVDAAPAQAPGEQLGGSREAPIEILQRNPDQPRRTFREEDLEDLSNSIREKGVLQPILVRPSPDTAGEYQIVAGERAWRAAQRAGLKTVPIMVRELDDLAVLEIGIIENVQRADLNVLEEALSYKVLMEKFERTQENIAQTIGKSXSHVANXMRLLXLPDEVQSYLVSGELTAXHARAIAAAADPVALAKQIIEGGLSVRETEALARKAPNLSAGKSKGGRPPRVKDTDTQALESDLSSVLGLDVSIDHRGSTGTLTITYATLEQLDDLCNRLTRGI
# Variants of: B1
# Experiment: one-hybrid fitness for binding NBS DNA (the Noc-binding site; scaled: cognate 1, non-cognate 0); higher = stronger binding
# Conditions: with NBS DNA site
# Method in brief: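 Values were rescaled so that cognate is 1 and non-cognate is 0. Each is a fitness, the log change in a variant's read ratio to wild type from Illumina reads of plasmids before and after selection, with three replicate libraries pooled and variants under 10 reads dropped. Selection of the Caulobacter ParB libraries, four specificity codons randomised, used E. coli USO with a HIS3 reporter, site 19 bp from the promoter, on M9-minus-histidine with 0.1 mM IPTG and 5 mM 3-AT for 48 hours at 37°C.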
row,Variant,one-hybrid fitness for binding NBS DNA
1,QSGM,≤ 0.2
2,QCGQ,0.24
3,QPGC,≤ 0.2
4,QCGC,0.244
5,QRGC,0.402
6,QCGM,≤ 0.2
7,QRGD,0.293
8,QRGS,0.7
9,QSGQ,≤ 0.2
10,QRGP,0.301
11,QRGM,0.436
12,QRGQ,0.435
13,VHHD,≤ 0.2
14,KQFT,≤ 0.2
15,IGSG,≤ 0.2
16,ERAV,≤ 0.2
17,LHVR,≤ 0.2
18,AGVC,≤ 0.2
19,QSQV,≤ 0.2
20,LPLC,≤ 0.2
21,DDTM,≤ 0.2
22,HYPY,≤ 0.2
23,IAHC,≤ 0.2
24,SVFR,≤ 0.2

row,Variant,one-hybrid fitness for binding NBS DNA
1,YVTV,≤ 0.2
2,PPVI,≤ 0.2
3,KLLL,≤ 0.2
4,QRIT,0.678
5,QRPT,0.576
6,QPIT,≤ 0.2
7,QRIP,≤ 0.2
8,QAPT,0.23
9,QRPG,≤ 0.2
10,QSIT,0.353
11,QCIT,0.432
12,RPKK,≤ 0.2
13,VPVE,≤ 0.2
14,TFHR,≤ 0.2
15,VTIG,≤ 0.2
16,DETM,≤ 0.2
17,LSSE,≤ 0.2
18,IPSD,≤ 0.2
19,QCKS,0.711
20,QIKN,0.223
21,QSKH,0.587
22,QSVH,≤ 0.2
23,QSKS,0.645
24,QPKS,≤ 0.2

row,Variant,one-hybrid fitness for binding NBS DNA
1,QNKS,0.355
2,QSDH,≤ 0.2
3,QIKS,0.497
4,QIVS,≤ 0.2
5,TVQG,≤ 0.2
6,DATH,≤ 0.2
7,YDTE,≤ 0.2
8,TATG,≤ 0.2
9,KRHE,≤ 0.2
10,MHPT,≤ 0.2
11,RINQ,≤ 0.2
12,QTFR,0.584
13,QTFF,≤ 0.2
14,QTAY,0.306
15,QTAQ,0.251
16,QTAR,0.768
17,QTFG,≤ 0.2
18,SPYR,≤ 0.2
19,SHAM,≤ 0.2
20,QYYA,0.271
21,QYDA,≤ 0.2
22,QYKA,0.531
23,QYNA,0.269
24,QYRA,0.558

row,Variant,one-hybrid fitness for binding NBS DNA
1,QYVA,≤ 0.2
2,QPFC,≤ 0.2
3,FPTR,≤ 0.2
4,KLDM,≤ 0.2
5,RCSY,≤ 0.2
6,RRHY,0.452
7,RRAY,0.405
8,RRSY,0.393
9,RCQY,≤ 0.2
10,RSHY,≤ 0.2
11,RPQY,≤ 0.2
12,RRQY,0.525
13,RSSY,≤ 0.2
14,RRFY,0.314
15,RCAY,≤ 0.2
16,RCHY,0.215
17,SRQM,≤ 0.2
18,LMKG,≤ 0.2
19,SMNN,≤ 0.2
20,YTVM,≤ 0.2
21,DLVK,≤ 0.2
22,HQPS,≤ 0.2
23,VMQT,≤ 0.2
24,SRLY,≤ 0.2

row,Variant,one-hybrid fitness for binding NBS DNA
1,RIDV,≤ 0.2
2,AWTG,≤ 0.2
3,PYAQ,≤ 0.2
4,HRAG,≤ 0.2
5,RNYQ,≤ 0.2
6,RCRY,0.363
7,RCNY,0.221
8,RRDY,0.306
9,RRYY,0.349
10,RRRY,0.798
11,RRNY,0.589
12,WRPY,≤ 0.2
13,LPLQ,≤ 0.2
14,QRKR,1.08
15,QRVR,0.839
16,NRKR,0.309
17,QWKR,0.356
18,YQNG,≤ 0.2
19,TVTR,≤ 0.2
20,LWNE,≤ 0.2
21,YAMR,≤ 0.2
22,YPHD,≤ 0.2
23,LNNS,≤ 0.2
24,RSGW,≤ 0.2

row,Variant,one-hybrid fitness for binding NBS DNA
1,YQIT,≤ 0.2
2,RFAL,≤ 0.2
3,AGTL,≤ 0.2
4,QHDH,≤ 0.2
5,QHKQ,0.404
6,QHKS,0.655
7,QHVN,≤ 0.2
8,QHKD,≤ 0.2
9,QHKF,0.297
10,QHKH,0.546
11,QHKP,0.255
12,QHKN,0.427
13,QHKG,0.345
14,QHYQ,≤ 0.2
15,QHVQ,0.283
16,KHEE,≤ 0.2
17,SFKI,≤ 0.2
18,QVDA,≤ 0.2
19,RIMY,≤ 0.2
20,HVLC,≤ 0.2
21,GDVT,≤ 0.2
22,GYMF,≤ 0.2
23,QQLN,≤ 0.2
24,NQRT,≤ 0.2

row,Variant,one-hybrid fitness for binding NBS DNA
1,QQRT,0.8
2,QQET,0.371
3,QQWT,0.44
4,QQEI,≤ 0.2
5,QQLT,0.45
6,KQWT,≤ 0.2
7,KQRT,0.225
8,QQWC,≤ 0.2
9,QQES,0.23
10,QQLD,≤ 0.2
11,FLTY,≤ 0.2
12,KTPC,≤ 0.2
13,PLQH,≤ 0.2
14,TATP,≤ 0.2
15,MRTF,≤ 0.2
16,QQHT,0.535
17,QQQY,0.247
18,QQHM,≤ 0.2
19,QQQT,0.449
20,QQGT,0.475
21,QQYT,0.473
22,DQYT,≤ 0.2
23,QQGD,≤ 0.2
24,QQHC,≤ 0.2

row,Variant,one-hybrid fitness for binding NBS DNA
1,QQGM,0.202
2,QQQM,≤ 0.2
3,SAFG,≤ 0.2
4,IKRQ,≤ 0.2
5,STKR,0.254
6,FDSL,≤ 0.2
7,VKGK,≤ 0.2
8,DTSI,≤ 0.2
9,QQCT,0.528
10,QQSD,≤ 0.2
11,QQSP,≤ 0.2
12,QQCN,≤ 0.2
13,QQCS,0.356
14,QQST,0.516
15,QYKE,0.213
16,QYLN,≤ 0.2
17,QYKN,0.366
18,QYGY,≤ 0.2
19,QYKY,0.479
20,QYKL,0.246
21,QYVY,≤ 0.2
22,QYLD,≤ 0.2
23,QYDY,≤ 0.2
24,QYRY,0.486

row,Variant,one-hybrid fitness for binding NBS DNA
1,QYLT,0.383
2,QYFY,≤ 0.2
3,VANF,≤ 0.2
4,NCLY,≤ 0.2
5,QFRV,≤ 0.2
6,SHNY,≤ 0.2
7,QQPF,≤ 0.2
8,TSAQ,≤ 0.2
9,HDDG,≤ 0.2
10,CDFR,≤ 0.2
11,SYFG,≤ 0.2
12,LSYG,≤ 0.2
13,QYWY,≤ 0.2
14,QYWN,≤ 0.2
15,QYKM,0.369
16,QYWT,0.378
17,QYKG,0.294
18,QYCT,0.419
19,QYPM,≤ 0.2
20,QYCG,≤ 0.2
21,QYKH,0.569
22,QYKF,0.229
23,QYCY,≤ 0.2
24,QYLM,≤ 0.2

row,Variant,one-hybrid fitness for binding NBS DNA
1,LVLD,≤ 0.2
2,GKTG,≤ 0.2
3,TVSI,≤ 0.2
4,MEAE,≤ 0.2
5,YPFW,≤ 0.2
6,SPYH,≤ 0.2
7,HDPT,≤ 0.2
8,NGHF,≤ 0.2
9,GEAN,≤ 0.2
10,SSSE,≤ 0.2
11,QYKT,0.722
12,QYHC,≤ 0.2
13,QYRK,0.36
14,QYST,0.413
15,QYHT,0.417
16,QYHQ,≤ 0.2
17,QYSH,≤ 0.2
18,QYVT,0.363
19,QYYK,≤ 0.2
20,QYKK,0.398
21,QYPT,0.255
22,QYSS,0.357
23,VTAR,≤ 0.2
24,SYLG,≤ 0.2

row,Variant,one-hybrid fitness for binding NBS DNA
1,HAQP,≤ 0.2
2,GPML,≤ 0.2
3,SDVP,≤ 0.2
4,IIPF,≤ 0.2
5,PDHK,≤ 0.2
6,MVPA,≤ 0.2
7,MAQR,≤ 0.2
8,QYRT,0.733
9,QYAT,0.427
10,QYYT,0.352
11,QYKD,0.212
12,QYAS,0.327
13,QYIT,0.355
14,QYKS,0.643
15,QYDM,≤ 0.2
16,QYKP,0.232
17,QYYM,≤ 0.2
18,QYFT,0.335
19,QYRM,0.394
20,SPCH,≤ 0.2
21,YMAS,≤ 0.2
22,ELYR,≤ 0.2
23,YQKG,≤ 0.2
24,QERT,≤ 0.2

row,Variant,one-hybrid fitness for binding NBS DNA
1,TNGI,≤ 0.2
2,RKAP,≤ 0.2
3,RKFS,0.435
4,RKAD,≤ 0.2
5,RKAS,0.597
6,RKFP,≤ 0.2
7,RKFN,≤ 0.2
8,EDSG,≤ 0.2
9,VTLK,≤ 0.2
10,ISMT,≤ 0.2
11,SRDR,≤ 0.2
12,QCYN,≤ 0.2
13,QPRN,≤ 0.2
14,QSDN,≤ 0.2
15,QCRN,0.482
16,QSYN,≤ 0.2
17,QSRN,0.374
18,KTCN,≤ 0.2
19,LIAD,≤ 0.2
20,LNLA,≤ 0.2
21,QQYI,≤ 0.2
22,QQDI,≤ 0.2
23,QQVI,≤ 0.2
24,QQRI,0.383

row,Variant,one-hybrid fitness for binding NBS DNA
1,QQKI,0.399
2,QQFI,≤ 0.2
3,ESLH,≤ 0.2
4,QARN,0.349
5,QAYH,≤ 0.2
6,QAYS,0.305
7,QAIS,≤ 0.2
8,QARH,0.529
9,QARS,0.644
10,TNFS,≤ 0.2
11,TAIV,≤ 0.2
12,LTFR,≤ 0.2
13,SLFT,≤ 0.2
14,ITST,≤ 0.2
15,SLTL,≤ 0.2
16,QRNF,0.327
17,QRNE,0.276
18,QRNS,0.716
19,QPDS,≤ 0.2
20,QRDS,0.468
